This is part of a sample that, as a whole, favours compounds with a hit. Of some 83,000 tested, about 20% had one in any assay.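 Single-dose data. Exposure time 48 hours. Values below 10 considered active.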 The source made the active and inactive calls.
test system: SK-MEL-2 melanoma; test: NCI-60 one-dose screen, 48 h (100 = growth as untreated, 0 = no growth, -100 = all killed); settings: 10 µM unless noted

Compound	growth
Nc1ccc(S(=O)(=O)Nc2ccnn2-c2ccccc2)cc1	115% (inactive)
O=C(Nc1cccc(-n2ccc3c(NC(=O)c4ccccc4)nccc32)c1)Nc1cc(C(F)(F)F)cc(C(F)(F)F)c1	-11.9% (active)
Nc1nccc2c1ccn2-c1cccc(NC(=O)c2ccc(N3CCOCC3)c(C(F)(F)F)c2)c1	-6.68% (active)
COc1ccc(-c2nn(-c3ccc(NC(=O)Nc4cc(C(F)(F)F)cc(C(F)(F)F)c4)cc3)cc2-c2ccncc2)cc1Cl	-38.3% (active)
CN(C)CCS(=O)(=O)Nc1cc(-c2ccc3ncnc(Nc4ccc(F)c(Cl)c4)c3c2)cnc1Cl	-53.4% (active)
O=C(CSc1nnc(-c2cc3c([nH]c4ccccc43)c(-c3cccc(O)c3)n2)n1-c1ccccc1)c1ccccc1	65.7% (inactive)
CNCCCOc1c(Br)cc(CCNC(=O)/C(Cc2cc(Br)c(OC)c(Br)c2)=N/O)cc1Br	-54.7% (active)
O=C(Nc1cccc(-n2ccc3c(NC(=O)c4ccccc4)nccc32)c1)c1cc(N2CCOCC2)cc(C(F)(F)F)c1	-4.8% (active)
CCC1(C(N)=O)CC2C=CC1CC2 (centres undefined)	124% (inactive)
[2H]c1nc(Nc2ncc(F)c(-c3cc(F)c4nc(C)n(C(C)C)c4c3)n2)c([2H])c([2H])c1CN1CCN(CC)CC1	70.5% (inactive)
O=C1c2ccccc2OC=C(c2ccccc2)N1CCCCN1CCCCC1	69% (inactive)
O=S(=O)(Nc1cccc2cc(OS(=O)(=O)c3ccccc3)ccc12)c1ccccc1	66.9% (inactive)
COc1cc(CN(c2ccc(Cl)cc2)C2OC(=O)c3ccccc32)cc(OC)c1OC (centres undefined)	41.6% (inactive)
O=C(Nc1ccc(-n2ccc3c(NC(=O)c4ccccc4)nccc32)cc1)c1cccc(C(F)(F)F)c1	46.1% (inactive)
O=C(Nc1ccc(-n2ccc3c(NC(=O)c4ccccc4)ncnc32)cc1)Nc1cccc(Cl)c1Cl	-39.1% (active)
CC1OC(n2c3ccccc3c3c4c(c5c6ccccc6[nH]c5c32)C(=O)N(CCN[C@@H]2CCC[C@H]2N)C4=O)CC(O)C1O (some centres undefined)	47.1% (inactive)
O=C(Nc1cccc(-n2ccc3c(NC(=O)c4ccccc4)nccc32)c1)c1cccc(C(F)(F)F)c1	18.8% (inactive)
CC(=O)c1cc2c(c(O)c1C)C(=O)C(=O)c1c(O)cccc1-2	-72.7% (active)
O=S(c1ccccc1)c1ccc2nnnn2n1 (centres undefined)	98.9% (inactive)
O=C1OC(N(Cc2ccc(Cl)cc2)c2ccccc2)c2ccccc21 (centres undefined)	94.4% (inactive)

Compound	growth
COc1ccc(Cn2cc3c(c2-c2cc(OC)c(OC)c(OC)c2)CCc2c(CO)noc2-3)cc1	49.5% (inactive)
O=C1C(Cl)=C(Nc2ccccc2)C(=O)C(Cl)=C1Nc1ccccc1	113% (inactive)
O=S(=O)(CCN1CCOCC1)Nc1cncc(-c2ccc3ncnc(Nc4ccc(F)c(Cl)c4)c3c2)c1	81.5% (inactive)
COC1=C(OC)C(=O)C=CC1=O	112% (inactive)
Nc1nc(-c2cc3c(cc2Cl)NC(=O)/C3=C/c2ccc(Cl)cc2)cs1	36.6% (inactive)
O=C(NCCNc1nccc(-c2c(-c3cccc(O)c3)nc3sccn23)n1)Nc1cc(C(F)(F)F)cc(C(F)(F)F)c1	110% (inactive)
CCn1c(SC)nnc1-c1cc2c([nH]c3ccccc32)c(-c2cccc(O)c2)n1	15.6% (inactive)
C=CC(=O)Nc1cccc(Nc2nc(Nc3ccc(OCCOC(F)F)cc3)ncc2F)c1	0.225% (active)
NC(=O)C1=C[C@H]2[C@H]3C=C[C@@]2(O)C(=O)O[C@@H]3O1	42.4% (inactive)
COc1ccc(-c2ccc(NC(=O)Nc3ccc(Cl)c(C(F)(F)F)c3)c(C)n2)cc1	62.1% (inactive)
O=C(Nc1ccc(-n2ccc3c(NC(=O)c4ccccc4)ncnc32)cc1)Nc1ccc(Cl)c(C(F)(F)F)c1	-22.3% (active)
COc1cc(Cn2cc3c(c2)-c2onc(CO)c2CC3)cc(OC)c1OC	90.2% (inactive)
COc1ccccc1NC(=O)COc1ccc(/C=C2/Oc3cc4occc4c(OC)c3C2=O)cc1OC	108% (inactive)
O=C(Nc1ccc(-n2cc(-c3ccncc3)c(-c3ccc(O)c(Cl)c3)n2)cc1)Nc1cc(C(F)(F)F)cc(C(F)(F)F)c1	77.6% (inactive)
c1ccc(CNCCN(CCNCc2ccccn2)Cc2ccc3ccccc3c2)nc1	9.46% (active)
Cc1ccc2[nH]c3nc4cccnc4c(C)c3c2c1	119% (inactive)
O=[N+]([O-])c1ccccc1NC1c2ccccc2Oc2ccccc21	57% (inactive)
C=CCn1c(SCC(=O)Nc2ccc(C(=O)/C=C/c3cc(OC)c(OC)c(OC)c3)cc2)nnc1-c1ccc(OC)cc1	15.1% (inactive)
O=C(NCCNc1nccc(-c2c(-c3cccc(O)c3)nc3sccn23)n1)c1ccccc1O	13.9% (inactive)

From PubChem BioAssay (NCI)
